B1: chr20:54218986:54219149:+|CDS|ENSG00000101132|unk|FALSE|unique (ssRNA)
RNA: GGGAGUUCUACAGUCCGACGAUCAAAUUUGCAAGAAGAAAUUGACGCCUUAGAAUCCAGAGUGGAAUCAAUUCAGCGAGUGUUAGCAGAUUUGAAAGUUCAGUUGUAUGCAAAAUUCGGGAGCAACAUAAACCUUGAAGCUGACAACAGAGGAUUGAGCAUCA
B2: chr5:136988535:136988636:-|CDS|ENSG00000152377|msi1|total|mutant (ssRNA)
RNA: GGGAGUUCUACAGUCCGACGAUCGGAAAGCAUCAGGCUUGGUGGCAGCUGAGAUAUGCCUUUUGUUUGGCAGGGUUUGACACCCGCAUCCUGCCCAUCUGCAAGGACUCCCUGGGCUGGAUGUUCAACAAGUUGGACAUGAACCAACAGAGGAUUGAGCAUCA
B3: ENSG00000107863:be:win_3301|CDS|ENSG00000107863|bound_else_gene|NA|bound_elsewhere_windowed (ssRNA)
RNA: GGGAGUUCUACAGUCCGACGAUCAAGGAAGAGUCGGAAAGGAAACUUCUCAGUAAAGAUGAUACCAGUCCCCCAAAAGACAAAGGCACAUGGAGAAAAGGCAUUCCAAGUAUCAUGAGAAAGACAUUUGAGAAAAAGCCAACUCAACAGAGGAUUGAGCAUCA
B4: ENSG00000136451:be:win_2301|3pUTR|ENSG00000136451|bound_else_gene|NA|bound_elsewhere_windowed (ssRNA)
RNA: GGGAGUUCUACAGUCCGACGAUCAAAAAUCUACAAAUUGUGUUUUGCUAAGAAAAGCCUCAACUGACAGAGGAGAAGUCAAGUGUGUGGACAGGCAAGCUCCUAAUAAACAGAGUCCAGUGGGAUUCCUAUUUAGGAGCCAAGCAACAGAGGAUUGAGCAUCA
B5: chr10:123166816:123166917:+|3pUTR|ENSG00000154473|unk|FALSE|unique (ssRNA)
RNA: GGGAGUUCUACAGUCCGACGAUCAAAAACUUAAAGGUAUAUUAGCAGGUUAGCCUUUGUUCUGUGGGAGAUCCAGGCCUUGUUAGAAGGACCAAGGCCAGAAUGCCCAGUUUAGCCUUAGCAUUCAAACCCUUCAUUGUUUUUCAACAGAGGAUUGAGCAUCA
B6: chr12:48653210:48654175:-|three_prime_utr|ENSG00000139620|control|control|control (ssRNA)
RNA: GGGAGUUCUACAGUCCGACGAUCGCACCAUUGUCUCAGAGUGGAUUGGCUACUGCAAAUGGGAAGCCAGAACCCACUUCUAUUAGUUGAUAGUUUGGGGAACCAUUUUACUUUGGUGGAUUUAAAUUUCUCGUUCUUCAAAGACAACAGAGGAUUGAGCAUCA
B7: chr1:162523450:162523604:+|3pUTR|ENSG00000152332|msi1|FALSE|unique (ssRNA)
RNA: GGGAGUUCUACAGUCCGACGAUCAGACUAAGUUGUGCCAGAUGUAAAUCAACCCCUCUUUUAGUUUACUUUAGACUUUGUAUUAGCUCAUCUUUUUUGUAGUAAAUCUAUAGUUUUAAGGUUUCUCAAGAUGUGGCUCUACCUCAACAGAGGAUUGAGCAUCA
B8: chr1:965281:965395:+|3pUTR|ENSG00000187961|unk|FALSE|unique (ssRNA)
RNA: GGGAGUUCUACAGUCCGACGAUCCCAUCCGUUCACGUCUCUGCAUCCAUUCCUUCAUGUCUUUAUUUAGUUGUUUAUUUAUUUAGUUAUUUAUCUUAUUUAUUGAGGGGUGAGGAGUGCCACGGCUGCCCGUUUACACCUUUACAACAGAGGAUUGAGCAUCA
B9: chr7:107760707:107760808:+|3pUTR|ENSG00000105879|unk|total|mutant (ssRNA)
RNA: GGGAGUUCUACAGUCCGACGAUCAAACAUGAAAUAUGCCGUAUGCAGAUAUCAUUUAUCCGACCGUUUGCCGUGUAUACAUUCCGAACAUACUUCUUUUGACAAAGGGUGAUCUGAUUGCUAAUUUACCAUUUUAUUCUGUCACAACAGAGGAUUGAGCAUCA
B10: chr1:162523450:162523604:+|3pUTR|ENSG00000152332|msi1|total|mutant (ssRNA)
RNA: B7 RNA with U61C, A62C, U71C, A72C, U83C, A84C, U99C, A100C, U110C, A111C
B11: chr3:62294290:62294391:+|3pUTR|ENSG00000144724|msi1|total|mutant (ssRNA)
RNA: GGGAGUUCUACAGUCCGACGAUCAACCCGUCCUCUAAAAAUUCCCUAUUACUCCUACCGCAAUCUAAUAAAAACUACCUACACCGUUACUGUUUUCUUUCCUUCUUUGCCAAAUGUUUUAUAAUAAAUCUCUUAAUUACAUACCAACAGAGGAUUGAGCAUCA
B12: chr7:107760707:107760808:+|3pUTR|ENSG00000105879|unk|FALSE|unique (ssRNA)
RNA: B9 RNA with C38U, C39A, C59U, C60A, C63U, C64A, C70U, C71A, C83U, C84A
B13: chr1:965281:965395:+|3pUTR|ENSG00000187961|unk|total|mutant (ssRNA)
RNA: B8 RNA with U67C, A68C, U83C, A84C
B14: chr3:62294290:62294391:+|3pUTR|ENSG00000144724|msi1|FALSE|unique (ssRNA)
RNA: B11 RNA with C27U, C28A, C57U, C58A, C83U, C84A
B15: chr1:229660051:229660152:+|3pUTR|ENSG00000135763|msi1|FALSE|bound_elsewhere (ssRNA)
RNA: GGGAGUUCUACAGUCCGACGAUCCUCAUUCAUAGUCUCAGUUACCCAGAUAACCUCGGUUGUCACCUUGGAGUAUCUUGUUGUAGUCCCUUUACUAUGUGUAUGUAUAUAGAUGUGCAUAUAAAUAUAUAUAGUAGCUAAAUUCAACAGAGGAUUGAGCAUCA
B16: chr11:130144177:130144243:+|3pUTR|ENSG00000084234|msi1_unk|total|mutant (ssRNA)
RNA: GGGAGUUCUACAGUCCGACGAUCAUGAGGGUGUCCGCUGCUGCUUUCCUUCGGAAUCCAGUGCUUCCACAGAGAUCCGCCUGCCGCUUAUAUUUGACAUUCUUCACUGUCUGUUGUUUACCUACCGCCGCUUUUUACCGUUCACAACAGAGGAUUGAGCAUCA
B17: chr10:119167843:119167906:-|3pUTR|ENSG00000165672|msi1_unk|FALSE|overlapping (ssRNA)
RNA: GGGAGUUCUACAGUCCGACGAUCUGCAUGAUCCCUCAUCCCUGAAAUUGAGUUUAUGUAGUCAUUUUACUUAUUUUAUUCAUUAGCUAACUUUGUCUAUGUAUAUUUCUAGAUAUUGAUUAGUGUAAUCGAUUAUAAAGGAUACAACAGAGGAUUGAGCAUCA
B18: chr17:77216858:77216994:+|3pUTR|ENSG00000129657|unk|FALSE|bound_elsewhere (ssRNA)
RNA: GGGAGUUCUACAGUCCGACGAUCUGUUUCUACCUUUAGUACCUUGCCACUCUUUUAAAACGCUGCUGUCAUUUCCCAUUUCUUAGUACUAAUGAUUCUUUGAUUCUCCCUCUAUUAUGUCUUAAUUCACUUUCCUUCCUAAAUCAACAGAGGAUUGAGCAUCA
B19: chr12:2800410:2800520:+|CDS|ENSG00000004478|unk|total|mutant (ssRNA)
RNA: GGGAGUUCUACAGUCCGACGAUCAAAUACAAGCAAGCUUUACUACAGUAUAAGAAGAUCGUGUCUUGGCUGGAAUAUGAGUCCCGUUUUUCCAAUGAGGAAGCACAGAAAGCACAGGCCCUUCGACUGGCCUCUCACCUCAACCAACAGAGGAUUGAGCAUCA
B20: chr11:46743636:46743700:-|3pUTR|ENSG00000175216|msi1_unk|total|mutant (ssRNA)
RNA: GGGAGUUCUACAGUCCGACGAUCUUGUAAAAUUGUCCUAAUCUUUCCCCGCUUUUUAACCGUUAAUAUCCGAAACUCUUUAACCGUUUUCCUUUCAGUUUGUGAGCUCUUCUCUGUCGCCCUGAAGGGUCACUGUAUUCUGUACAACAGAGGAUUGAGCAUCA
B21: chr2:166409664:166409935:-|three_prime_utr|ENSG00000136546|control|control|control (ssRNA)
RNA: GGGAGUUCUACAGUCCGACGAUCUGUGGUAACAAGCCAAGCUUUUAAUGUCAUUGUUAUGGUUCUUAUAUGUUUCCAAGCAAUAGCCAUGAUGAUAGACACUGAUGUUCAGAGUCUACAAAUGUCCAUUGCUCUCUACUGGAUCAACAGAGGAUUGAGCAUCA
B22: ENSG00000070961:be:win_5601|3pUTR|ENSG00000070961|bound_else_gene|NA|bound_elsewhere_windowed (ssRNA)
RNA: GGGAGUUCUACAGUCCGACGAUCGAGGUAGCAUGAUAUGCUGGAAAGCAUAUUAGACUAGGAGUCAAGACCUGGUUUCUAGUCUUGGUUUUGCCAUUAAUGUGCUGCAUGAUCUUGGGAAAAUCAUUUACCCUAAAUAAGGGUCAACAGAGGAUUGAGCAUCA

Substitutions are numbered along the chain they refer to. In all, about 5,800 sequences were measured (“enrichment r”: median about 0.54, highest 2% from about 16 on). The list comes from a sample in which the highest values are over-represented; it also holds similar and randomly drawn sequences.

The target of this test is MSI1 full-length (mouse, UniProt Q61474 1-362). Description: nsRBNS (natural sequence RNA bind-n-seq); RBNS binding buffer (assumed for nsRBNS): 25 mM Tris pH 7.5, 150 mM KCl, 3 mM MgCl2, 0.01% Triton X-100, 500 ug/ml BSA, 20 U/ml SUPERase-In, 4 C; UNK is unkempt and MSI1 is Musashi-1; names of the RNAs are library labels; protein concentration not given here; high values mean tight binding.
MSI1 full-length, sequence (Q61474 whole entry): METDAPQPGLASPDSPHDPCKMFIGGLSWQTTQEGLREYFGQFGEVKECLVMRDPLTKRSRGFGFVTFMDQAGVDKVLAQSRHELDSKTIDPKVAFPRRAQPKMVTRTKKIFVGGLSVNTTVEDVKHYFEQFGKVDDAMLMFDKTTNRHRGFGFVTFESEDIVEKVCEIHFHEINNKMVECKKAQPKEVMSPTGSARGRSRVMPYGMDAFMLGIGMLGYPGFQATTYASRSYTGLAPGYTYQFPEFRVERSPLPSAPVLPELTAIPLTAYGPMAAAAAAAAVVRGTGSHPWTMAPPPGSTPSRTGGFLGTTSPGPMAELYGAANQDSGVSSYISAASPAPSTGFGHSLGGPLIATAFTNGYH
In turn, B1 registered a binding signal of 0.378 enrichment R.
Molecule B2 registered a binding signal of 0.511 enrichment R.
Take B3: the binding signal stood at 0.359 enrichment R.
With B4, the binding signal was 0.431 enrichment R.
Turning to B5, the binding signal was found to be 5.77 enrichment R.
The molecule B6 returned a binding signal of 0.61 enrichment R.
The molecule B7 gave a binding signal of 19.3 enrichment R.
B8 came in with a binding signal of 64.6 enrichment R.
With B9 the figure was 0.319 enrichment R.
B10: the binding signal was 0.276 enrichment R.
B11 came in with a binding signal of 8.49 enrichment R.
B12 yielded a binding signal of 56.7 enrichment R.
As for B13, the binding signal worked out at 8.96 enrichment R.
As to B14, the binding signal is 32 enrichment R.
For the molecule B15, the binding signal was determined as 3.57 enrichment R.
B16 yielded a binding signal of 0.557 enrichment R.
B17 displayed a binding signal of 1.93 enrichment R.
The molecule B18 came in with a binding signal of 6.66 enrichment R.
To B19 belongs 0.381 enrichment R; to B20, 0.866 enrichment R.
In the case of B21, the binding signal came out at 0.263 enrichment R.
With B22 the figure was 0.263 enrichment R.

Values taken from article PMC12136788.
